What follows are compounds tested against Bifunctional epoxide hydrolase 2 (Homo sapiens) (UniProt P34913) (assay: sEH inhibitor concentration-response potency, dose response, biochemical, human sEH, fluorescence, Infinite200 (AID 1026)). Conditions: recombinant human sEH, fluorogenic substrate, at 0.2 µM, hits give high values; call rule not given here.
Chain of Bifunctional epoxide hydrolase 2 (Homo sapiens) (P34913 whole entry, looked up): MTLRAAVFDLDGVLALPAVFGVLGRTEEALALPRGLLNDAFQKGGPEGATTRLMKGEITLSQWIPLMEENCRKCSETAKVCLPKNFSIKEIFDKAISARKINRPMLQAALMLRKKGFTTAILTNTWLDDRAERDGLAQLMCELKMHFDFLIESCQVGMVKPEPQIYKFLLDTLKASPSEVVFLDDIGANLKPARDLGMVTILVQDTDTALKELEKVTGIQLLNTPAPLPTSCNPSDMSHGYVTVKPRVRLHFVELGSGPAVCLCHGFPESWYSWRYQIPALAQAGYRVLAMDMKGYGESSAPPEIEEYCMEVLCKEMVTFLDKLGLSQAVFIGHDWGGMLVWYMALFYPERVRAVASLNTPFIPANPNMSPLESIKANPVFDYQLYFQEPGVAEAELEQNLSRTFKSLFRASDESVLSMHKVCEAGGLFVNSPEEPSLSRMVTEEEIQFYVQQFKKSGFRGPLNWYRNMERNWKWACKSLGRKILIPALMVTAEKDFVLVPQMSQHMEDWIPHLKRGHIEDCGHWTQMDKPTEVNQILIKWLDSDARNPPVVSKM

inhibition, inactive:
Cc1oc(-c2ccccc2F)nc1CN1CCC(C(=O)NCCC2=CCCCC2)CC1 56.5%
CC(C)CN1C(=O)c2ccc(C(=O)NCc3ccc4c(c3)OCO4)cc2C1=O 56%
O=C(NCc1ccc(N2CCCC2=O)cc1)NC1CCCCC1 47.5%
Cc1ccc(CCNC(=O)C2CCCN(S(=O)(=O)c3cccc4nsnc34)C2)cc1 (stereo not given) -5.2%
CCN(CCNC(=O)C1CCN(Cc2nc(-c3cccc(Cl)c3)oc2C)CC1)c1ccccc1 45.4%
O=C(Nc1cccc(C(F)(F)F)c1)NC1CCCCC1 66.5%
Cc1ccc2c(c1)nnn2C1CCN(C(=O)NC23CC4CC(CC(C4)C2)C3)CC1 60.5%
COc1ccc(C2CCCN2C(=O)Nc2ccc(Cl)cc2)cc1OC (stereo not given) 71.3%
C=CCN1C(=O)CSc2ccc(C(=O)NCCC3=CCCCC3)cc21 55.8%
COc1ccccc1NS(=O)(=O)c1cccc(C(=O)NN)c1 42.3%
CC(c1ccccc1)N1CCn2c(nc3cc(NC(=O)NC4CCCCC4)ccc32)C1 (stereo not given) 70.1%
Cc1ccccc1OCCCC(=O)Nc1ccc(Br)cc1 69.8%
O=C(NCCC(c1ccccc1)c1ccccc1)c1ccc(Br)o1 72%
O=C(Nc1ccc(Cl)cc1)N1CCC(c2nc(-c3ccccc3Cl)no2)CC1 62.8%
O=C(NC1CCCCCCC1)C1CCN(c2nc3ccccc3o2)CC1 73.5%
COC(=O)[C@@H](NC(=O)NCc1ccccc1Cl)C(C)C 61.5%
O=C(COc1c(F)c(F)c(C(F)(F)F)c(F)c1F)Nc1ccc(N2CCOCC2)c(Cl)c1 49.2%
Cc1ccccc1C(=O)N1CCC(C(=O)Nc2ccc(S(=O)(=O)N(C)C(C)C)cc2)CC1 50.3%
O=C(Nc1ccc(F)c(F)c1)NC1CCCCC1 55.5%
O=C(CN1C(=O)c2ccccc2S1(=O)=O)Nc1ccc(S(=O)(=O)N2CCCCC2)cc1 49.9%
O=C(Nc1cccc(F)c1)NC1CC2CCCC(C1)N2C1CC1 (stereo not given) 58.4%
Cn1c(C(=O)N2CCCC(C(=O)NCCCSC3CCCCC3)C2)cc2sccc21 (stereo not given) 49.4%
O=C(Cc1ccc(Cl)cc1)Nc1ccc(N2CCN(C(=O)c3ccco3)CC2)c(Cl)c1 64.8%
O=C(NCc1ccccc1Cl)c1ccc(Cn2cc(C(F)(F)F)ccc2=O)cc1 52.6%
CCC(CC)NC(=O)COC(=O)c1ccc(OCC(=O)Nc2ccccc2OC)c(OC)c1 48.6%
CC(Cc1cccs1)NC(=O)Nc1ccc(Cl)cc1 (stereo not given) 60.6%
CCCCCC(=O)Nc1ccc2oc(-c3cncc(Br)c3)nc2c1 51.2%
CC(=O)NC1CC2CCCC(C1)N2C(=O)Nc1ccc(Cl)c(C(F)(F)F)c1 (stereo not given) 41.4%
O=C(Nc1ccccc1)Nc1ccc(S(=O)(=O)N2CCCCC2)cc1 72.3%
O=C(NCCc1ccccc1)NC1CCCCC1 44.6%
COc1ccc(CCNC(=O)c2ccc3c(c2)NC(=O)C(N2CCOCC2)S3)cc1OC (stereo not given) 49.2%
Cc1nc2cc(NC(=O)NCCC3=CCCCC3)ccc2o1 45%
O=C(NCCC1=CCCCC1)c1ccc(F)c(S(=O)(=O)N2CCOCC2)c1 60.6%
Cc1ccc(-n2nnnc2SCC(=O)NCCC2=CCCCC2)c(C)c1 41.9%
O=C(Nc1ccc2c(c1)nc1n2CCN(Cc2ccccc2)C1)NC1CCCCC1 58.4%
CCC(C)c1ccc(NC(=O)c2cccs2)cc1 (stereo not given) 68%
O=C(CCSc1ccc(Cl)cc1)NC12CC3CC(CC(C3)C1)C2 46.4%
CCc1ccc(NC(=O)Nc2ccc3c(c2)N(C)C(=O)CS3)cc1 61.2%
Cc1noc(C)c1COc1cccc(C(=O)NCc2ccccc2Cl)c1 52.4%
CCOC(=O)c1sc(NC(=O)c2ccc(C)s2)cc1C 59.1%

Reference: PubChem BioAssay AID1026 (Columbia University Molecular Screening Center, 2008)
